Screening results as filed in PubChem BioAssay.
MCF10A rerep – induces DNA re-replication in MCF 10a normal breast cells; MCF 10A DNA re-replication, Hoechst nuclear intensity, 48 h; Potency, µM (doses to about 46.1 µM), for the others: at the top dose activity, positive = re-replication, hits mostly activators; 350,000 compounds, 2.9% hits; note: % of control where 0% means no effect; nearly all actives have a fitted effect of over 50% in size
SW480 rereplic – DNA re-replication induction in SW480 cells; SW480 DNA re-replication, Hoechst DNA content imaging, 48 h; Potency, µM (highest dose often 46.1 µM), for the others: at the highest dose re-replication activation, actives largely listed as activators; 340,000 compounds, 1.8% hits; AID 624297; note: % of control where 0% means no effect; nearly all actives have a fitted effect of over 55% in size
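Hoechst fluorescence of nuclei (405 nm excitation, 500-530 nm emission) measured by plate-scanning imager after 48 hr compound exposure at 37 C; re-replication scored as increased number of nuclei with elevated intensity.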
HT1080-NT tox – kills 2HG-producing HT-1080-NT fibrosarcoma cells. HT-1080-NT fibrosarcoma viability, CellTiter-Glo ATP luminescence, 48 h. Potency, µM (doses to about 46.1 µM), without a hit: top-dose activity, negative = less viability, actives largely listed as cytotoxic. 360,000 compounds, 1.6% hits;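 note: NT is the 2HG producing partner of a matched IDH1 knockdown line; 0% = DMSO-treated cells and -100% = media-only wells without cells; nearly all actives have a fitted effect of over 55% in size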
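HT-1080-NT; 750 cells/well; 5% FBS RPMI; 48 h compound, 37 degrees C; CellTiter-Glo luminescence; curve fitting and curve-class assignment.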
KB-V1 MDR tox – kills drug-selected multidrug resistant KB-V1 cells | Potency, µM (titrated, usually from 46.1 µM), most hits filed as cytotoxic | 400,000 compounds, 3.4% hits | KB-V1 MDR cells viability, CellTiter-Glo, 72 h | AID 1347076; note: % is set by controls: 0 for no effect and ±100 for the full control effect; nearly all actives have a fitted effect of over 60% in size
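Potencies derive from concentration-effect curves fitted to normalized luminescence (CellTiter-Glo) of KB-V1 cells treated for 72 h at 37 degrees C in phenol-red-free DMEM containing 10% FBS.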
HT1080 IDH1KD tx – kills HT-1080 cells with IDH1 knockdown; HT-1080 IDH1 knockdown viability, ATP luminescence, 48 h; 360,000 compounds, 2% hits; AID 686971; Potency, µM (highest dose often 46.1 µM), for the others: top-dose activity, negative = toxicity, most hits filed as cytotoxic;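 note: 0% = DMSO wells and -100% = cell-free medium wells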
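Cytotoxicity counter-line: IDH1KD HT-1080, 48 h, CellTiter-Glo. Curves classed by r2, magnitude and activity.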
KB-3-1 tox – kills parental KB-3-1 adenocarcinoma cells; KB-3-1 viability, CellTiter-Glo ATP luminescence, 72 h; Potency, µM (highest dose often 46.1 µM), hits mostly cytotoxic; 400,000 compounds, 1.4% hits; AID 1347075; note: % is set by controls: 0 for no effect and ±100 for the full control effect; nearly all actives have a fitted effect of over 60% in size
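Using CellTiter-Glo luminescence, growth of non-resistant KB-3-1 adenocarcinoma cells is assessed 72 h after pin-tool compound addition at 37 °C. Normalized responses across the concentration series yield fitted curves.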
* = called active by the depositor; i = inactive; ? = inconclusive; / = no result given; [ ] = another dose, or the depositor's remark. Hits are enriched below; roughly 7.9% of the tested compounds scored in any of these assays. Calls come from the whole dose curve; as a rule, active = well fitted curve in the direction sought with a large enough effect; inconclusive = small, poorly fitted or top-dose-only effect, or another doubt; inactive = no such curve, though single readings can be large; an effect the other way counts as inactive or inconclusive. Potency is the fitted concentration of half-maximal effect.

SMILES	MCF10A rerep	SW480 rereplic	HT1080-NT tox	KB-V1 MDR tox	HT1080 IDH1KD tx	KB-3-1 tox
CC(=O)Nc1ccc(S(=O)(=O)NCC2CCC(C(=O)NCCC3=CCCCC3)CC2)cc1 (stereo not given)	16%	-1%	11%	i	12%	i
O=C(O)C12CC3CC(C1)CC(n1ncc(NCc4ccccc4)c(Cl)c1=O)(C3)C2	15%	-12%	-10%	i	-5%	i
Cc1ccc(S(=O)(=O)Nc2ccccc2-c2ccccc2NS(=O)(=O)c2ccc(C)cc2)cc1	?	-3%	?	?	?	?
Nc1c(C(=O)Nc2ccc3c(c2)OCCO3)nnn1CCc1ccccc1	20%	?	?	?	?	6.5µM*
COc1ccccc1Nc1nc(N2CCCC2)nc(N2CCOCC2)n1	19%	-5%	/	i	/	i
O=C(O)C1CCN(c2nc(-c3ccccc3)c3cc(Br)ccc3n2)CC1	23µM*	1%	-18%	i	-1%	i
CCc1ccc(OCC(=O)N2CCc3ccccc32)cc1	19%	-8%	-1%	i	0%	i
CN(C(=O)COC(=O)CNC(=O)C1CCCCC1)c1ccccc1	-3%	21µM*	2%[9.24 µM]	?	4%	i
COCc1c(C#N)c(NCc2cc(OC)c(OC)c(OC)c2)nc(C)c1[N+](=O)[O-]	?	0%	-13%	5.2µM*	-22%	?
CCc1c(C(=O)Nc2nnc(C3CC3)s2)csc1C	-1%	1%	13%	i	17%	i
CCOC(=O)CCCCC(=O)c1[nH]c(=O)[nH]c1C[n+]1ccc(C)cc1	3%	-5%	13%	i	12%	i
CCn1c(N2CCN(S(=O)(=O)CC)CC2)nc2ccccc21	-6%	-8%	11%	?	12%	i
Cn1c(=O)oc2cc(S(=O)(=O)CCC(=O)N3CCN(c4ccccc4F)CC3)ccc21	-2%	-2%	1%	?	16%	i
CCOc1ccc(-n2cc(C(=O)NCc3ccco3)c3cc(OC)c(OC)cc3c2=O)cc1	?	11%	-3%	i	-4%	0.52µM*
CCN(c1ccccc1)c1nc2nonc2nc1NCCO	0%	-6%	4%	i	4%	i
C[C@H](CO)N1C[C@H](C)[C@@H](CN(C)Cc2ccc(C(=O)O)cc2)Oc2c(NS(=O)(=O)c3cccs3)cccc2C1=O	4%	9%	11%	i	7%	i
c1ccc(-c2oc3ncnc(NCCCn4ccnc4)c3c2-c2ccccc2)cc1	?	12%	?	i	?	i
O=C(CC1C(=O)NCCN1C(=O)Nc1ccc(C(F)(F)F)cc1)Nc1ccc(F)cc1 (stereo not given)	?	2%	-29%	i	-24%	i
CCCCOC(=O)c1sc2nc(C)cc(C)c2c1N	?	?	-19%	i	-23%	i
OC(COc1c(F)cc(Br)cc1F)CN1CCN(c2ccc(F)cc2)CC1 (stereo not given)	17%	-3%	-21%	16µM*	-3%[9.24 µM]	?
Cc1nc(N)[nH]c(=O)c1CCCNc1ccc([N+](=O)[O-])cc1	7%	26%	-1%	i	-22%	i
COc1ccc(CCNC(=O)C2CCN(S(=O)(=O)N3CCC(C)CC3)CC2)cc1OC	1%	-1%	8%	21µM*	-2%	?
O=C(CN1C(=O)c2cccnc2Oc2ccc(Cl)cc21)NC1CCCC1	14%	0%	-7%	i	-2%	i
CCOC(=O)C(C)(C)N(Cc1ccc(Cl)cc1)S(=O)(=O)c1ccc(Cl)c([N+](=O)[O-])c1	13µM*	?	/	/	/	/
Cc1cc(C(c2nnnn2Cc2ccccc2)N2CCOCC2)c(C)n1-c1ccc2c(c1)OCO2 (stereo not given)	-2%	-4%	?	i	10µM*	i
SMILES	MCF10A rerep	SW480 rereplic	HT1080-NT tox	KB-V1 MDR tox	HT1080 IDH1KD tx	KB-3-1 tox
Cc1ccc(Nc2nnc(-c3ccc(C)c(S(=O)(=O)NCc4nc5ccccc5[nH]4)c3)c3ccccc23)cc1	/	/	/	i	/	i
O=[N+]([O-])c1cc(-c2ncccn2)c([N+](=O)[O-])s1	7.3µM*	21µM*	16µM*	?	21µM*	16µM*
O=C(NCc1cccnc1)/C(=C\c1ccc(-c2cccc(Cl)c2)o1)S(=O)(=O)c1ccccc1	7.3µM*	?	-18%	4.1µM*	?	?
COc1cc2nc(NC3CCN(Cc4ccccc4)CC3)nc(N3CCCN(C)CC3)c2cc1OC	/	/	6.3µM*	/	2.8µM*	/
COc1ccc(NS(=O)(=O)c2ccc(N/N=C(\C)c3ccncc3)c([N+](=O)[O-])c2)cc1	?	?	-22%	i	?	?
COc1ccc(C2NC(=S)NC3=C2CCCC3=C2SCCS2)cc1 (stereo not given)	19%	?	9.2µM*	i	6.5µM*	?
COc1ccccc1N1CCN(C(=O)c2ccc(-c3ccc(Cl)cc3)o2)CC1	?	?	7.3µM*	?	5.2µM*	4.6µM*
O=[N+]([O-])c1cnn(-c2nc(-c3ccco3)cc(C(F)(F)F)n2)c1	15%	18µM*	24%	i	13%	i
O=C(NNC(=O)c1cc(-c2ccc(Cl)cc2Cl)nc2ccccc12)Nc1ccccc1	?	?	?	23µM*	?	?
O=C(/C=C/c1ccccc1)Nc1ncn[nH]1	-6%	?	11µM*	i	7.9µM*	i
C[C@@H]1CCCCO[C@@H](CN(C)CC2CCCCC2)[C@@H](C)CN([C@H](C)CO)C(=O)c2cc(NS(=O)(=O)c3ccc(Cl)cc3)ccc2O1	/	/	16µM*	?	?	?
Cc1cccc(NC(=O)/C=C/c2ccc([N+](=O)[O-])s2)c1	2.3µM*	6.5µM*	2.9µM*	4.6µM*	4.1µM*	5.8µM*
COc1ccc(C(=O)c2sc(Nc3cccc(OC)c3)c(C(=O)Nc3cccc(C)c3C)c2N)cc1	1.5µM*	?	?	?	?	?
Cn1c(=O)c2ccccc2n2c(CCl)nnc12	?	16µM*	?	?	?	?
